The whole screen tested about 4,900 compounds, of which about 200 (4.1%) were called active.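 How the source made its calls: active means thallium signal drop more than 5 SD beyond the mean of the no-compound control wells, seen in both duplicate plates; inactive means the rest.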 This excerpt belongs to a sample that is enriched for actives.

For this assay, the target named is Inward rectifier potassium channel 2 (Mus musculus) (UniProt P35561). Briefly: mouse Kir2.1 channel inhibition, confirmation, selectivity assay for KCNK9 modulator project, cell-based, HEK293, thallium flux (AID 492993).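 On inhibition: signal is fluorescence rise after thallium addition divided by baseline fluorescence; plate controls were assay buffer only for no effect and full block by chlorpromazine control for full effect.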 The following applies: Kir2.1 cells, FluxOR thallium flux fluorescence, at 10 µM; stronger effect = higher value.
Inward rectifier potassium channel 2 (Mus musculus), sequence (P35561 whole entry, looked up): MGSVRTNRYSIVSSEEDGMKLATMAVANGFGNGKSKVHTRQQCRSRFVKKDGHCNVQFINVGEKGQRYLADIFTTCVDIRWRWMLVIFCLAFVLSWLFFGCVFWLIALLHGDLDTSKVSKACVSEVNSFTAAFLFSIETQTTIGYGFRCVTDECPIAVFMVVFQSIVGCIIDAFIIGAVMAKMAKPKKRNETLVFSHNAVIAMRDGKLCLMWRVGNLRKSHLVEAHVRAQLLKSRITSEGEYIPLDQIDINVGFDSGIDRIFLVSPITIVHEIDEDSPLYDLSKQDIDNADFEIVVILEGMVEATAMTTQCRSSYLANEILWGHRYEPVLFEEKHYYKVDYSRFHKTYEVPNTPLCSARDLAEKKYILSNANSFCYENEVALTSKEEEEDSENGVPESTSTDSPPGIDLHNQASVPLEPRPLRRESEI
A word on the inhibition: it is how much of the control response was suppressed. As for `CCCCCCCCCCCCn1ccc(=N)cc1`, the inhibition was 75% (active). The result for `CCCCCCN=C(CC)c1c(O)n(CCCC)c(=O)[nH]c1=O` reads “inactive”; that for `CC(C)(C)c1ccc(CN2C(=O)CN=C(c3ccccc3)c3ccccc32)cc1`, “inactive”.

In the case of `CC(C)(C)c1ccc(OC(=O)N2CCCCC2)cc1`, the inhibition result is “inactive”. The result for `CCOC(=O)C1SC2(C(F)(F)C(F)F)CC1(O)c1c(c(OC)c3occc3c1OC)O2` (stereo not given) reads “inactive”.

The record behind these values is PubChem BioAssay AID492993 (Johns Hopkins Ion Channel Center, 2010).
